The record followed here is PubChem BioAssay (NCI).

Several values for one entry are separate records, joined by “and”; a condition that tells them apart may be missing. Equal values may be shown once. This is part of a sample that, as a whole, favours compounds with a hit. Of some 83,000 tested, about 20% had one in any assay.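 Results are percent growth after 48 hours of single-concentration exposure. 100 means growth as in untreated cells, lower positive values show inhibition; negative values down to -100 show cell death.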 Activity calls are given as the source filed them. How the source made its calls: active means growth percent below 10; inactive means the rest.

The assay has as its system MDA-MB-468 breast. Briefly: NCI-60 one-dose screen, 48 h (100 = growth as untreated, 0 = no growth, -100 = all killed). The following applies: 10 µM unless noted.
Turning to `Cc1cc(NC(=O)/C=C/c2ccc([N+](=O)[O-])cc2)ccc1S(=O)(=O)F`, the growth was 114% (inactive). For `COC(=O)[C@@H](C)C[C@H](Cc1ccccc1)NC(=O)c1csc([C@@H](C[C@H](C(C)C)N(C)C(=O)[C@@H](NC(=O)[C@H]2CCCN2C)C2CC2)OC(C)=O)n1`, the growth was -9.22% (active). With `COC1=CC(=O)OC(CCc2ccc3c(c2)OCO3)C1` (stereo not given), the growth is 95.9% (inactive). Take `O=C(CCl)NCNC(=O)CCl`: the growth was 96.8% (inactive).

On to `NC(=Nc1ccccc1)N[N+](=O)[O-]`, for which the growth was 92.2% (inactive). In the case of `CC[C@H](C)[C@H](NC(=O)C12CC(NC)(C1)C2)C(=O)N(C)[C@H](C[C@@H](OC(C)=O)c1nc(C(=O)N[C@@H](Cc2ccccc2)C[C@H](C)C(=O)OC)cs1)C(C)C`, the growth was -8.32% (active).

Consider `Cc1ccc(N2CCN(CCC#N)CC2)cc1`, for which the growth is 105% (inactive). With `CC(C)OC(=O)[C@H](C)NP(=O)(Oc1ccccc1)C1CCCN(O)C1=O` (stereo not given in full) the figure was 96.9% (inactive). As to `C=C(C)[C@@]12OC3(/C=C/C=C/CCCCC)O[C@@H]1[C@@H]1[C@@H]4O[C@]4(CO)[C@@H](O)[C@]4(O)C(=O)C(C)=C[C@H]4[C@@]1(O3)[C@H](C)[C@H]2OC(=O)c1ccccc1`, the growth is 56.5% (inactive). As to `C=CC12CCN(CC1)C(C(O)c1ccnc3ccc(OC)cc13)C2` (stereo not given), the growth was 11.6% (inactive). In the case of `COc1cc([C@@H]2c3cc4c(cc3[C@H](OC(C)=O)[C@H]3COC(=O)[C@@H]23)OCO4)cc(OC)c1OC`, the growth is -40.2% (active). `O=C(N/N=C/c1ccc(N(CCCl)CCCl)cc1)c1cc(=O)[nH]c(=O)[nH]1`: the growth is -0.0833% (active). In the case of `ClCCN(CCCl)c1ccc(C=NCCc2c[nH]c3ccccc23)cc1`, the growth is -16.7% (active).

As for `CCC1(C)CC(CCNCc2ccccc2O)(c2ccc(C)cc2)CCO1` (stereo not given), the growth was 110% (inactive). For `O=C(O)CNCP(=O)(O)O` the value was 102% (inactive); for `C=C[Se]CC(=O)/C=C/c1ccccc1`, 85.6% (inactive).

With `O=C1C(=Cc2cn(Cc3ccccc3)c3ccccc23)C(=O)N(Cc2ccccc2)C(=O)N1Cc1ccccc1`, the growth was -71.8% (active). For `O=S(=O)(O)c1ccc(-c2ccc([As](=O)(O)O)cc2)cc1`, the growth was 105% (inactive). Consider `O=c1cc[nH]c(=O)o1`, for which the growth is 105% (inactive). Consider `C/C(=C\c1cc(C(F)(F)F)n(-c2ccc(N)cc2)n1)[C@@H]1C[C@@H]2O[C@]2(C)CCC[C@H](C)[C@H](O)[C@@H](C)C(=O)C(C)(C)[C@@H](O)CC(=O)O1`, for which the growth is -16.6% (active). In the case of `CC1(C)N=C(N)N=C(N)N1c1ccc(OCCCCOc2ccc(S(=O)(=O)F)cc2)c(Cl)c1`, the growth was -16.2% (active).

Turning to `Nc1ccc(S(=O)(=O)F)cc1`, the growth was 107% (inactive). For `O=C1C(Cl)=C(N2CCOCC2)C(=O)c2ccccc21`, the growth was -81% (active). Turning to `COC(=O)CCC1=C(C)c2cc3[n-]c(cc4nc(cc5[n-]c(cc1n2)c(CCC(=O)OC)c5C)C=C4C)cc3C.[Cd+2]`, the growth was 81.6% (inactive). With `COc1ccc(-c2ccc(OC)c(OC)c2OC)cc1`, the growth was -20.7% (active). For `Cc1ccc(C(=O)NCCCOc2ccc(N3C(N)=NC(N)=NC3(C)C)cc2Cl)cc1S(=O)(=O)F`, the growth is 123% (inactive). As for `C[C@]12CC[C@H]3[C@@H](C[C@@H]4SC(Nc5ccccc5)=N[C@@]45CC(O)CC[C@]35C)[C@@H]1CCC2O` (stereo not given in full), the growth was -1% (active).

For the compound `C/C=C/CC(C)C(O)[C@H](NC(=O)[C@@H]1CCCN1C(=O)C(C)(C)NC(=O)CCCCCCCCC)C(=O)N[C@@](C)(CC)C(=O)N[C@@H](CCC(N)=O)C(=O)N[C@H](CCC(N)=O)C(=O)NC(C)(C)C(=O)NC(C)(C)C(=O)N[C@@H](CCC(N)=O)C(=O)N[C@H](CC(C)C)C(=O)N[C@H](CO)CC(C)C` (stereo not given in full), the growth was -53.4% (active) and 16.1% (inactive). `O=[N+]([O-])/C=C/c1ccc([N+](=O)[O-])cc1`: the growth is 77.7% (inactive). Regarding `COC(=O)C1=CCCN(C)C1`, the growth was 105% (inactive) and 92.8% (inactive). Take `C[C@]12CC[C@@H]3C4=C(CC[C@H]3[C@@H]1CC[C@@H]2O)CC(=O)CC4`: the growth is 101% (inactive). As for `Cc1cc(NC(=O)NCCOc2ccc(N3C(N)=NC(N)=NC3(C)C)cc2Cl)ccc1S(=O)(=O)F`, the growth is 29% (inactive). Regarding `CC1=C(CNO)C2=C(C)C3(CC3)[C@@](C)(O)C(=O)C2=C1`, the growth was -62.9% (active).

In the case of `O=[As](O)(O)c1ccccc1[As](=O)(O)O`, the growth was 99.7% (inactive).

For `O=C(O)C1C(C(=O)O)C2(Cl)C(Cl)=C(Cl)C1(Cl)C2(Cl)Cl.[Hg]` (stereo not given), the growth was 58.4% (inactive). Take `CC(C)CCC1C(=O)NC(=O)NC1=O`: the growth is 114% (inactive). As to `CC1(C)N=C(N)N=C(N)N1c1ccc(CCCCc2ccc(S(=O)(=O)F)cc2)c(Cl)c1`, the growth was 7.5% (active). In the case of `CC1=C[C@H]2O[C@@H]3C[C@H]4OC(=O)/C=C\C=C\[C@H]([C@@H](C)O)OCC[C@@H](C)[C@H](O)C(=O)OC[C@@]2(CC1)[C@]4(C)[C@]31CO1`, the growth is -66.7% (active). For `CC1(C)N=C(N)N=C(N)N1c1ccc(CNC(=O)Nc2ccc(S(=O)(=O)F)c(Cl)c2)c(Cl)c1` the value was 30.2% (inactive); for `C=CC1CN2CCC1CC2C(O)c1ccnc2ccccc12` (stereo not given), 107% (inactive).
